Source: PubChem BioAssay (NCATS)
Records with an inconclusive call do not appear. A call without a number means that no potency is given here. Active and inactive are the calls of the source. Calls follow the shape of the dose curve; as a rule, active = well fitted curve in the direction sought with a large enough effect; inconclusive = small, poorly fitted or top-dose-only effect, or another doubt; inactive = no such curve, though single readings can be large; an effect the other way counts as inactive or inconclusive.

Columns and labels:
[1] = qHTS assay to identify small molecule inhibitors of chordoma cells - UCH-1 (AID 1259355); conditions: UCH-1 chordoma viability, CellTiter-Glo, 48 h, combination; series mostly up to 46.1 µM; also: nearly all actives have a fitted effect of over 55% in size; also: potency is read from the fitted curve at half-maximal effect
Method in brief: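 Seed 800 cells per well; incubate overnight at 37 C, 5% CO2. Add test compounds (15 concentrations), then the auranofin–topoisomerase-agent combination. Incubate 48hr, add CellTiter-Glo, wait 30min, read luminescence.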

[2] = qHTS assay to identify small molecule inhibitors of chordoma cells - UCH-2 (AID 1259356); conditions: UCH-2 chordoma viability, CellTiter-Glo ATP luminescence, 48 h; series mostly up to 46.1 µM; also: potency is read from the fitted curve at half-maximal effect
[3] = qHTS profiling for inhibitors of Plasmodium falciparum (HB3) proliferation (AID 743324); conditions: Plasmodium falciparum HB3 blood-stage proliferation; at 28.7 µM (top of the series)
Method in brief: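 P. falciparum HB3 grown in erythrocytes (0.3% parasitemia, 2.5% hematocrit final) with compound for 72 h at 37 C, 5% CO2. Parasite DNA detected by SYBR Green after saponin/triton lysis overnight; normalized to 0.29 uM artemisinin and DMSO.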

Structure (SMILES) | Potency [1] | Potency [2] | remaining proliferation (% of control), lower = more inhibition [3]
COc1ccc2c3c1O[C@H]1C(=O)CC[C@H]4[C@@H](C2)N(C)CC[C@]314 | inactive | inactive | 
ClC=C(Cl)Cl | inactive | inactive | 
C[C@]12CC[C@H](OS(=O)(=O)O)CC1=CC[C@@H]1[C@@H]2CC[C@]2(C)C(=O)CC[C@@H]12 | inactive | inactive | 
C[C@@H](Cc1ccccc1)NCCC(c1ccccc1)c1ccccc1 | inactive | inactive | 
C[C@H]1CC[C@]2(NC1)O[C@H]1C[C@H]3[C@@H]4CC[C@H]5C[C@@H](O[C@@H]6O[C@H](CO)[C@H](O[C@@H]7O[C@H](CO)[C@@H](O)[C@H](O[C@@H]8OC[C@@H](O)[C@H](O)[C@H]8O)[C@H]7O[C@@H]7O[C@H](CO)[C@@H](O)[C@H](O)[C@H]7O)[C@H](O)[C@H]6O)CC[C@]5(C)[C@H]4CC[C@]3(C)[C@H]1[C@@H]2C | 12600 nM (active) | 2060 nM (active) | 
CC(C)Nc1ccc(Nc2ccccc2)cc1 | inactive | inactive | 
CCCCCc1cc(O)c2c(c1)OC(C)(C)[C@@H]1CCC(C)=C[C@@H]21 | inactive | inactive | 
CCN(CC)CCO[C@H]1CC[C@@]2(C)C(=CC[C@@H]3[C@@H]2CC[C@]2(C)C(=O)CC[C@@H]32)C1 | inactive | inactive | 
C[C@]12CC[C@H]3[C@@H](CC[C@@]45O[C@@H]4C(O)=C(C#N)C[C@]35C)[C@@H]1CC[C@@H]2O | inactive | inactive | 
CC(=O)Oc1ccc2c3c1O[C@H]1[C@@H](OC(C)=O)C=C[C@H]4[C@@H](C2)N(C)CC[C@@]341 | inactive | inactive | 
C[C@@H]([C@H](O)c1ccccc1)N(C)C | inactive | inactive | 
CN1[C@H]2CC[C@@H]1[C@@H](C(=O)O)[C@@H](OC(=O)c1ccccc1)C2 | inactive | inactive | 
S=C=S | inactive | inactive | 
CC[C@H](C)[C@H]1O[C@]2(C=C[C@@H]1C)C[C@@H]1C[C@@H](C/C=C(\C)[C@@H](O[C@H]3C[C@H](OC)[C@@H](O[C@H]4C[C@H](OC)[C@@H](O)[C@H](C)O4)[C@H](C)O3)[C@@H](C)/C=C/C=C3\CO[C@@H]4[C@H](O)C(C)=C[C@@H](C(=O)O1)[C@]34O)O2 | inactive | inactive | 
ClC(Cl)(Cl)Cl | inactive | inactive | 
O=[N+]([O-])c1ccccc1 | inactive | inactive | 
CO[C@H]1[C@@H](O)C[C@H](O[C@H]2[C@@H](O)C[C@H](O[C@H]3[C@@H](O)C[C@H](O[C@H]4CC[C@@]5(C)[C@H](CC[C@@H]6[C@@H]5C[C@@H](O)[C@]5(C)[C@@H](C7=CC(=O)OC7)CC[C@]65O)C4)O[C@@H]3C)O[C@@H]2C)O[C@@H]1C | 355 nM [with auranofin plus four topoisomerase inhibitors] (active) | 58 nM (active) | 
CN1c2ccccc2C(NCCCCCCC(=O)O)c2ccc(Cl)cc2S1(=O)=O (stereo unspecified) | inactive | inactive | 

Structure (SMILES) | Potency [1] | Potency [2] | remaining proliferation (% of control), lower = more inhibition [3]
CC(C)(O)[C@@H]1[C@H]2OC(=O)[C@@H]1[C@]1(O)C[C@H]3O[C@]34C(=O)O[C@H]2[C@]14C | inactive | inactive | 
CCN(CC)C(=O)N[C@H]1C[C@@H]2c3cccc4[nH]cc(c34)C[C@H]2N(C)C1 | inactive | inactive | 
[O]=[Cd] | inactive | inactive | 
CC(=O)OO | inactive | inactive | 
CCC1(c2ccccc2)C(=O)NC(=O)NC1=O |  | inactive | 
O=C(O)C(Cl)(Cl)Cl |  | inactive | 
C/C(=C\c1csc(C)n1)[C@@H]1C[C@@H]2O[C@]2(C)CCC[C@H](C)[C@H](O)[C@@H](C)C(=O)C(C)(C)[C@@H](O)CC(=O)O1 | inactive | inactive | 14.1%
CCC(N)Cc1c[nH]c2ccccc12 (stereo unspecified) | inactive | inactive | 
O=C(NCNC(=O)NC1C(=O)NC(=O)N1CO)NC1C(=O)NC(=O)N1CO (stereo unspecified) | inactive | inactive | 
COc1cc2c(cc1OC)[C@@]13CCN4CC5=CCO[C@H]6CC(=O)N2[C@H]1[C@H]6[C@H]5C[C@H]43 | inactive | inactive | 
CN(C)[C@H](Cc1ccccc1)c1ccccc1 | inactive | inactive | 
O=[N+]([O-])C(Br)(CO)CO |  | inactive | 
C[C@H]1CCC[C@H](O)CCCCCc2cc(O)cc(O)c2C(=O)O1 | inactive | inactive | 
O=C1C=C2C=C[C@@H]3C[C@@]2(O1)[C@H]1CCCCN31 |  | inactive | 
CCCCNCC(O)c1ccc(O)cc1 (stereo unspecified) | inactive | inactive | 
[Cl-].[Cl-].[Hg+2] |  | inactive | 
CCNCC(O)c1cccc(O)c1 (stereo unspecified) | inactive | inactive | 
